# Assay results published in the antibiotic and cytotoxicity screens of Wong et al. (2023).
# The campaign covered roughly 39,000 compounds. About 1,500 (3.8%) were called active. What follows is part of a selection rich in actives, with near analogues and random picks from the rest.
# System: HSkMC (human skeletal muscle cells)
# Assay: cytotoxicity call (relative viability < 0.9)
# Conditions: 10 µM
row,SMILES,cytotoxicity call
1,S=C(c1cccs1)N1CCCC1,inactive
2,C[C@@H]1CN([C@@H](C)CO)C(=O)Cc2cc(NC(=O)CCCCCC(=O)Nc3ccccc3N)ccc2O[C@H]1CN(C)Cc1ccc(C(F)(F)F)cc1,inactive
3,Cc1ccc(S(=O)(=O)N[C@@H](Cc2ccccc2)C(=O)NCCCn2cc(C(=O)NO)nn2)cc1,inactive
4,O=C(C[C@@H]1CC[C@@H](NC(=O)c2cnccn2)[C@H](CO)O1)NCc1ccccc1F,inactive
5,C[C@@H]1CCCCO[C@@H](CN(C)Cc2ccc(Cl)c(Cl)c2)[C@H](C)CN([C@H](C)CO)C(=O)c2cc(NS(=O)(=O)c3ccccc3)ccc2O1,active
6,O=C(O)[C@H]1CCCNC1,inactive
7,C[C@@H]1CCCCO[C@H](CN(C)Cc2ccc3c(c2)OCO3)[C@H](C)CN([C@@H](C)CO)C(=O)c2cc(NS(=O)(=O)c3ccccc3)ccc2O1,inactive
8,CN(C)Cc1cn(CC[C@H]2CC[C@@H](NC(=O)Cc3cccnc3)[C@H](CO)O2)nn1,inactive
9,Cc1nnn2c1COC[C@H](CNCC(C)C)C2,inactive
10,COc1ccc(CN(C)C[C@H]2OCCCC[C@@H](C)Oc3ccc(NC(=O)Nc4ccc(C(F)(F)F)cc4)cc3C(=O)N([C@H](C)CO)C[C@H]2C)cc1,active
11,C[C@@H]1CN([C@@H](C)CO)C(=O)c2cc(NC(=O)Nc3ccc(C(F)(F)F)cc3)ccc2O[C@@H]1CN(C)C(=O)Nc1ccccc1,active
12,COC(=O)C1=C(C#N)NC(C)=C(C(=O)OC(C)C)C1c1cccc([N+](=O)[O-])c1 (centres undefined),inactive
13,Cc1ccc(S(=O)(=O)Nc2ccc3c(c2)CC(=O)N([C@H](C)CO)C[C@H](C)[C@H](CN(C)Cc2ccc(Cl)c(Cl)c2)O3)cc1,active
14,C[C@@H]1CCCCO[C@H](CN(C)Cc2ccc3c(c2)OCO3)[C@H](C)CN([C@@H](C)CO)C(=O)c2cc(NC(=O)Nc3ccc(C(F)(F)F)cc3)ccc2O1,active
15,COc1ccc(NC(=O)N(C)C[C@H]2Oc3c(NC(=O)Nc4ccc(C(F)(F)F)cc4)cccc3C(=O)N([C@H](C)CO)C[C@@H]2C)cc1,inactive
16,CCOC(=O)N(C)C[C@H]1OCc2cn(nn2)CCCC(=O)N([C@@H](C)CO)C[C@@H]1C,inactive
17,CC1C=CC=CC=CC=CC=CC=CC=CC(OC2OC(C)C(O)C(N)C2O)CC(O)C(C(=O)O)C(O)CC(=O)CC(O)CC(O)CC(O)CC(=O)CCCC(=O)CC(=O)OC1C(C)CC(C)C(O)CC(=O)c1ccc(N)cc1 (centres undefined),active
18,COCC(=O)N1C[C@@H](C)[C@H](OC)CN(C)C(=O)c2ccc(NC(=O)Nc3cccc(F)c3)cc2OC[C@H]1C,inactive
19,C[C@H](CO)N1C[C@H](C)[C@@H](CN(C)C(=O)Nc2cccc3ccccc23)Oc2c(NC(=O)C3CCCCC3)cccc2C1=O,inactive
20,C[C@H](CO)N1C[C@H](C)[C@H](CN(C)C(=O)NC2CCCCC2)Oc2ccc(NC(=O)C3CC3)cc2CC1=O,inactive
21,COc1ccc(S(=O)(=O)N(C)C[C@@H]2OCc3cn(nn3)CCCC(=O)N([C@@H](C)CO)C[C@H]2C)cc1,inactive
22,C[C@H](CO)N1C[C@H](C)[C@@H](CN(C)C(=O)Nc2ccc(F)cc2)OCCCC[C@H](C)Oc2ccc(NC(=O)Nc3cccc4ccccc34)cc2C1=O,inactive
23,COc1ccc(cc1)CN1CC[C@]2(CC1)CN([C@H](CO)c1[nH]c3cc(ccc3c12)OC)C(=O)Nc1ccc(cc1)F,inactive
